The text below walks through data of PubChem BioAssay (NCATS).

For assay [1], the system named is NIH3T3. Nature of the assay: Cytotoxic Profiling of Annotated Libraries Using Quantitative High-Throughput Screening (AID 1296008). Note: nearly all actives have a fitted effect of over 60% in size. The following applies: Five cell lines viability, CellTiter-Glo ATP luminescence, 48-72 h; max response: active compounds read low. Summed up:
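Compounds were pin-transferred onto cells and incubated 48 or 72 hr at 37 degree Celsius, 95% humidity. CellTiter-Glo was added, plates sat 10 min at room temperature, then ATP-coupled luminescence was imaged as the viability read-out.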
On the technique in general: Cellular ATP, detected with luciferase, serves as a proxy for viable cell number.

The subject of the next assay is MCC-26. Nature of the assay: qHTS assay to identify novel small-molecules to repurpose for Merkel cell carcinoma treatment (AID 1296009). Note: nearly all actives have a fitted effect of over 60% in size. The conditions noted are these: MCC and control cell lines, CellTiter-Glo viability, 72 h; series mostly up to 46 µM. Summed up:
(§1)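 Viability readout: ATP luminescence (CellTiter-Glo) after 72 hr drug exposure at 37 degree celsius. Dose-response format was 8 points for NPC and 11 points for MIPE; data normalized to in-plate controls.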

Another assay relates to MKL-1. Described as above. The conditions noted are these: MCC and control cell lines, CellTiter-Glo viability, 72 h; series mostly up to 46 µM. In short, it runs like this:
as §1

The test system of a further assay is MKL-2. The description is as above. The conditions noted are these: MCC and control cell lines, CellTiter-Glo viability, 72 h; series mostly up to 46 µM. In short, it runs like this:
as §1

For another assay, the system named is UISO. Described as above. The conditions noted are these: MCC and control cell lines, CellTiter-Glo viability, 72 h; series mostly up to 46 µM. Summed up:
as §1

The test system of another assay is WaGa. The description is as above. The following applies: MCC and control cell lines, CellTiter-Glo viability, 72 h; series mostly up to 46 µM. In short, it runs like this:
as §1

The next assay deals with C33A. Briefly: Primary qHTS to identify gynecologic anti-cancer compounds using libraries of approved drugs and bioactive compounds (AID 1345084). Note: nearly all actives have a fitted effect of over 55% in size. The conditions noted are these: Gynecologic cancer cell panel viability, ATPlite luminescence, 48 h; series mostly up to 57.5 µM. In short, it runs like this: (§2)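 Cells, 1,000 per well, plated 16 h, then exposed 48 h at 37 C to compounds. Viability by ATPlite luminescence after 15 min at room temperature.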
A general note: qHTS replaces the single test concentration by a dilution series.

A further assay has as its system CAOV3. Described as above. The following applies: Gynecologic cancer cell panel viability, ATPlite luminescence, 48 h; series mostly up to 57.5 µM. Summed up:
as §2

The next assay has as its system CASKI. Described as above. The conditions noted are these: Gynecologic cancer cell panel viability, ATPlite luminescence, 48 h; series mostly up to 57.5 µM. Summed up: as §2
Another assay concerns HeLa. The description is as above. The conditions noted are these: Gynecologic cancer cell panel viability, ATPlite luminescence, 48 h; series mostly up to 57.5 µM. Summed up: as §2
In the next assay the test system is Hek293T. The assay is described as above. The following applies: Gynecologic cancer cell panel viability, ATPlite luminescence, 48 h, control line for the selectivity index; series mostly up to 57.5 µM. Summed up: as §2
In another assay the test system is JEG-3. The description is as above. The conditions noted are these: Gynecologic cancer cell panel viability, ATPlite luminescence, 48 h; series mostly up to 57.5 µM. Summed up:
as §2

In a further assay the test system is OV90. Described as above. The following applies: Gynecologic cancer cell panel viability, ATPlite luminescence, 48 h; series mostly up to 57.5 µM. Summed up:
as §2

A further assay concerns PA-1. The assay is described as above. The following applies: Gynecologic cancer cell panel viability, ATPlite luminescence, 48 h; series mostly up to 57.5 µM. Summed up:
as §2

The next assay relates to SKOV3. The assay is described as above. The following applies: Gynecologic cancer cell panel viability, ATPlite luminescence, 48 h; series mostly up to 57.5 µM. In short, it runs like this:
as §2

For a further assay, the system named is MCC-13. Briefly: qHTS assay to identify novel small-molecules to repurpose for Merkel cell carcinoma treatment (AID 1296009). Note: nearly all actives have a fitted effect of over 60% in size. The conditions noted are these: MCC and control cell lines, CellTiter-Glo viability, 72 h; series mostly up to 46 µM. In short, it runs like this: as §1
In another assay the test system is Es-2. Nature of the assay: Primary qHTS to identify gynecologic anti-cancer compounds using libraries of approved drugs and bioactive compounds (AID 1345084). Note: nearly all actives have a fitted effect of over 55% in size. The following applies: Gynecologic cancer cell panel viability, ATPlite luminescence, 48 h; series mostly up to 57.5 µM. In short, it runs like this:
as §2

Assay [2] has as its system NIH3T3. Briefly: qHTS assay to identify novel small-molecules to repurpose for Merkel cell carcinoma treatment (AID 1296009). Note: nearly all actives have a fitted effect of over 60% in size. The following applies: MCC and control cell lines, CellTiter-Glo viability, 72 h; at 44.8 µM (top of the series) unless noted. Summed up: as §1

Several values for one entry are separate records, joined by “and”; a condition that tells them apart may be missing. Equal entries are not always repeated. Results filed as inconclusive are left out. Unmarked numbers belong to inactive results. Activity calls are given as the source filed them. Calls come from the whole dose curve; as a rule, active = well fitted curve in the direction sought with a large enough effect; inconclusive = small, poorly fitted or top-dose-only effect, or another doubt; inactive = no such curve, though single readings can be large; an effect the other way counts as inactive or inconclusive.
% is set by controls: 0 for no effect and ±100 for the full control effect; potency is the fitted concentration of half-maximal effect.

Take `Cn1cnc2c(F)c(Nc3ccc(Br)cc3Cl)c(C(=O)NOCCO)cc21`: the values for the Potency in the assay with NIH3T3 [1] and in the assay on OV90 were 4.18 µM (active) and 1.58 µM (active), respectively. The Potency entry in the assay with MCC-26, in the assay on MKL-1, in the assay with MKL-2, in the assay with UISO, with WaGa and in the assay on C33A was “inactive” each time. Also, the Potency result in the assay on CAOV3, in the assay on CASKI, with HeLa, in the assay on Hek293T, in the assay on JEG-3 and with PA-1 was “inactive” throughout. Also, in the assay on SKOV3, the Potency entry is “inactive”.

`Nc1nccc(-c2ccc3noc(-c4ccc(Cl)cc4)c3c2)n1`: in the assay on NIH3T3 [1], the max response was -8.8%. Moreover, the Potency result with MCC-13, in the assay with MCC-26, in the assay with MKL-1, in the assay on MKL-2 and with WaGa was “inactive” throughout.

As for `O=C(c1cc(Cc2n[nH]c(=O)c3ccccc23)ccc1F)N1CCN(C(=O)C2CC2)CC1`, the max response in the assay on NIH3T3 [1] is -27.5% and -49.1%. Besides, the Potency entry with MCC-13, with MCC-26, with MKL-1, in the assay with C33A, in the assay on CASKI and in the assay with Es-2 was “inactive” each time. For the same compound, the Potency entry in the assay with HeLa, in the assay on Hek293T, in the assay on JEG-3, in the assay with OV90 and in the assay on PA-1 was “inactive” each time. Also, the Potency in the assay with UISO is 16.6 µM (active).

For `CS(=O)(=O)c1cccc(CNc2nc(Nc3ccc4c(c3)CCC(=O)N4)ncc2C(F)(F)F)c1`, the Potency in the assay on NIH3T3 [1] was 8.2 µM (active); in the assay with WaGa it was 16.6 µM (active). Further, the Potency entry in the assay with MCC-13, in the assay with MKL-2, in the assay on C33A, in the assay on CASKI, in the assay on Es-2 and with Hek293T was “inactive” each time. Also, the Potency entry with OV90 was “inactive”.

Take `c1ccc(-c2nn3c(c2-c2ccnc4cc(OCCN5CCOCC5)ccc24)CCC3)nc1`: the results for the Potency in the assay on NIH3T3 [1] and in the assay with WaGa were 5.26 µM (active) and 14.8 µM (active), respectively. For the same compound, the Potency entry with MCC-13, with MCC-26, in the assay with MKL-1 and with MKL-2 was “inactive” throughout.

For `O=C(C=Cc1ccc(/C=C/C(=O)Nc2ccc(C3=NCCN3)cc2)cc1)Nc1ccc(C2=NCCN2)cc1`, the compound was classed as inactive in the assay with NIH3T3 [1] and with NIH3T3 [2]. Further, the Potency result in the assay with MCC-13, in the assay on MKL-1, in the assay with MKL-2, in the assay with UISO and in the assay with WaGa was “inactive” throughout.

Take `CS(=O)(=O)c1ccc(C(=O)Nc2ccc(Cl)c(-c3ccccn3)c2)c(Cl)c1`: the max response in the assay on NIH3T3 [1] is -17.3% and -11.2%. Further, the Potency result in the assay on MCC-13, with MCC-26, in the assay with MKL-1, with MKL-2, with UISO and with WaGa was “inactive” in each case. Also, the Potency result in the assay on CAOV3, in the assay on CASKI, with Es-2, in the assay on HeLa, in the assay with Hek293T and in the assay on JEG-3 was “inactive” in each case. Also, the Potency entry in the assay with OV90, with PA-1 and with SKOV3 was “inactive” each time.

For the compound `O=c1[nH]c(-c2ccc(C(F)(F)F)cc2)nc2c1CSCC2`, the max response in the assay on NIH3T3 [1] was -7.54%. Also, the Potency entry in the assay on MCC-13, in the assay with MCC-26, in the assay with MKL-1, in the assay with MKL-2 and with WaGa was “inactive” in each case. In addition, the Potency with Es-2 was 28.2 µM (active).

`CCCc1nn(C)c2c(=O)[nH]c(-c3cc(S(=O)(=O)N4CCN(C)CC4)ccc3OCC)nc12`: in the assay on NIH3T3 [1], the max response was -19.3% and 3.51%. For the same compound, the Potency result in the assay with MCC-13, with MCC-26, in the assay with MKL-1, in the assay with MKL-2, with UISO and in the assay on WaGa was “inactive” in each case. For the same compound, the Potency entry in the assay with C33A, with CASKI, with Es-2, in the assay with HeLa, with Hek293T and in the assay on JEG-3 was “inactive” each time. Further, the Potency entry with OV90, in the assay with PA-1 and in the assay on SKOV3 was “inactive” throughout.

Consider `Cc1ccc(NC(=O)c2cccc(C(C)(C)C#N)c2)cc1Nc1ccc2ncn(C)c(=O)c2c1`, for which the Potency in the assay on NIH3T3 [1] was 16.6 µM (active). For the same compound, the Potency entry in the assay on MCC-26, with MKL-1, with MKL-2 and in the assay with WaGa was “inactive” each time.

For `S=C(NCc1ccc2c(c1)OCO2)N1CCN(c2ncnc3c2oc2ccccc23)CC1`, the max response in the assay on NIH3T3 [1] was -27.2%. Further, the Potency entry in the assay on MCC-13, in the assay with MCC-26, with HeLa, with JEG-3 and with PA-1 was “inactive” each time.

`N#Cc1ccc(C(c2ccc(C#N)cc2)n2cncn2)cc1`: the max response in the assay with NIH3T3 [1] is 2.6%. The Potency entry in the assay on MCC-13, in the assay with MCC-26, in the assay with MKL-2, in the assay on UISO and in the assay with WaGa was “inactive” in each case.
